Bioassay records as filed in PubChem BioAssay.
PI4K2A block: qHTS for small molecular inhibitors of PI4K2A | Phosphatidylinositol 4-kinase type 2-alpha (Homo sapiens), Q9BTU6 | purified PI4K2A, ADP-Glo luminescence, 1 h; hits give low values | activity change, negative = inhibition, % at 76.9 µM | actives 0.13% (n = 420,000); in the data active = activity change below about -50%; inconclusive = mostly about -30% to -49%;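 also: -100% = wells without enzyme as full effect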
Target sequence (Q9BTU6 whole entry, looked up): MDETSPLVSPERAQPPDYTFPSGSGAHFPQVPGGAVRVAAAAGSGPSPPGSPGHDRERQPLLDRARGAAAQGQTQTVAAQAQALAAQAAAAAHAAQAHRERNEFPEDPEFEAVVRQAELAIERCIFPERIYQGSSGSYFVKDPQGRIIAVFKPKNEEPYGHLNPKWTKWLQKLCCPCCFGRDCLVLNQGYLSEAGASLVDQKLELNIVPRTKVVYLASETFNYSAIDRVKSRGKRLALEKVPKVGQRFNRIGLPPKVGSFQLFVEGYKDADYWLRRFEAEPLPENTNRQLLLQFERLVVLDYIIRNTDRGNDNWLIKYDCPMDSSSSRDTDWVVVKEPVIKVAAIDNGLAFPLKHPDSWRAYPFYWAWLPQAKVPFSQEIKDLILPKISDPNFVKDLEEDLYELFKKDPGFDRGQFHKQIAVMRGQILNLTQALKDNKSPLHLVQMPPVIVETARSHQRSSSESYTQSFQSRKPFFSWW
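PI4K2A activity was measured by ADP-Glo luminescence: enzyme (4 ug/mL stock) and phosphatidylinositol (1.2 mM stock) in Tris pH 7.5/MgCl2/EGTA/Triton X-100 buffer were reacted with ATP (300 microM stock) for one hour at ambient temperature.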
Giardia killer: Small Molecules that selectively kill Giardia lamblia: qHTS | Giardia lamblia trophozoite viability | activity change, % at 7.66 µM, hits read low | actives 0.15% (n = 340,000) | AID 540267, 2011; in the data active = activity change below about -80%; inconclusive = between about -30% and that limit;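 also: parasites exposed to compound for two days anaerobically before the ATP read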
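Luminescent ATP signal served as the viability read-out, measured 15-30 min after adding ATP detection reagent to trophozoites that had been incubated with compounds for 48 hrs at 37 deg C anaerobically at 100 cells/well.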
Nrf2 block: Nrf2 qHTS screen for inhibitors; actives 2.1% (n = 360,000); A549 ARE-Fluc reporter, luciferase luminescence, 18-24 h; Potency, µM (titrated, usually from 46 µM), inactives show top-dose activity change, negative = inhibition, usual class: inhibitors; also: potency is read from the fitted curve at half-maximal effect; nearly all actives have a fitted effect of over 60% in size
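Concentration-response testing used A549 ARE_Fluc cells at 5000 cells/well. Following an 18-24 h compound incubation, viability was read by fluorescence (Ex 405/Em 525) and luciferase output by luminescence.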
KB-3-1 cytotox: qHTS assay for MDR1-selective chemotherapeutics: Primary screen using the parental adenocarcinoma cell KB-3-1. KB-3-1 viability, CellTiter-Glo ATP luminescence, 72 h. Potency, µM (doses to about 46.1 µM), actives largely listed as cytotoxic. actives 1.4% (n = 400,000). AID 1347075, 2019; also: potency is read from the fitted curve at half-maximal effect; nearly all actives have a fitted effect of over 60% in size
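Here the drug-naive KB-3-1 line serves as comparator for MDR sub-line selectivity; cells received compound titrations, 72 h at 37 °C, then CellTiter-Glo readout.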
KB-V1 cytotox: qHTS assay for MDR1-selective chemotherapeutics: Primary screen using the drug-selected MDR subline cells KB-V1 | KB-V1 MDR cells viability, CellTiter-Glo, 72 h | Potency, µM (top dose mostly 46.1 µM), hits mostly cytotoxic | actives 3.4% (n = 400,000) | AID 1347076, 2019; also: potency is read from the fitted curve at half-maximal effect; nearly all actives have a fitted effect of over 60% in size
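Following 72 h at 37 degrees C with compound, KB-V1 cell viability was read by CellTiter-Glo luminescence, medium being phenol-red-free DMEM plus 10% FBS; concentration-response parameters came from normalized, curve-fitted qHTS data.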
A549 viability: Nrf2 qHTS screen for inhibitors: counterscreen for cytotoxicity. A549 ARE-Fluc cells, CellTiter-Fluor viability, 18-24 h. Potency, µM (series often up to 46 µM), without a hit: top-dose activity change, negative = cytotoxicity, actives largely listed as inhibitors. actives 0.16% (n = 390,000); also: potency is read from the fitted curve at half-maximal effect
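Cytotoxicity counterscreen: CellTiter-Fluor fluorescence was measured in A549 ARE_Fluc cells after 18-24 h of compound exposure in a concentration series. The subsequent BugLite luminescent read reports ARE-luciferase activity.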
Active calls of the source: *; i = inactive; u = inconclusive; x = no result given; ! = not confirmed by another sample. The list is not random: actives were taken first. Their share in the collection is about 5.7%. Unless noted, calls follow the shape of the dose curve; as a rule, active = well fitted curve in the direction sought with a large enough effect; inconclusive = small, poorly fitted or top-dose-only effect, or another doubt; inactive = no such curve, though single readings can be large; an effect the other way counts as inactive or inconclusive. Unless noted, % is scaled to controls: 0 for no effect and ±100 for the full control effect.

SMILES | PI4K2A block | Giardia killer | Nrf2 block | KB-3-1 cytotox | KB-V1 cytotox | A549 viability
CN(C)c1ccc(/C=C/c2cc(Cl)nc3ccccc23)cc1 | x | x | x | u | 13µM* | x
COc1ccc(/C=C2\CC3(OC(=O)c4cccc(F)c4)CCCN2C3)cc1 (centres undefined) | -0.3 | x | x | x | x | x
CSCCC(NS(=O)(=O)c1ccc(Cl)cc1)C(=O)OCc1c(Cl)cccc1Cl (centres undefined) | 3.1 | -2.7 | u | u | 7.31µM* | 0.2%
CC(C)(C)OC(=O)N1CCN(c2ccc(CNC(=O)c3ccc(Cl)cc3)cc2)CC1 | 6.8 | -8.0 | 10.3µM* | u | u | -27.0%
COc1ccc(NC(=S)Nc2nc(CC(=O)Nc3ccccc3OC)cs2)cc1 | -1.0 | 4.4 | u | u | 8.2µM* | u
CC(OC(=O)c1cccc(S(=O)(=O)Nc2cccc(C(F)(F)F)c2)c1)C(=O)Nc1ccc2c(c1)OCCO2 (centres undefined) | -0.5 | 4.7 | u | u | 14.6µM* | -5.8%
Cc1ccc(NC(=O)c2ccc(-c3nn(C)c(=O)c4ccccc34)cc2)cc1 | 0.9 | 0.0 | u | i | 20.6µM* | -5.7%
COc1ccccc1NC(=O)/C(C#N)=C/C=C/c1ccco1 | u | -3.8 | u | 1.46µM* | u | -4.7%
O=C(NCCCc1cnc[nH]1)NCCCN(Cc1ccc(Cl)c(Cl)c1)c1ccc(Br)cn1 | x | x | 10.4% | x | x | -0.5%
CCCCC(=NCCc1c(C)[nH]c2ccc(OC)cc12)C1=C(O)CC(c2ccccc2)CC1=O (centres undefined) | -3.9 | -4.7 | u | 3.66µM* | 5.8µM* | u
O=S(=O)(Nc1cc(Br)cc2cccnc12)c1ccccc1 | x | 23.7 | u | x | x | u
Cc1ccc(-c2nc3ccccc3s2)cc1NC(=S)NC(=O)/C=C/c1ccco1 | -1.1 | -5.7 | x | u | u | u
COc1cc(C(=O)N=c2sc3c(C)ccc(OC)c3n2C)cc(OC)c1OC | 0.5 | 10.6 | u | u | i | -6.1%
N/C(=N\N=C\c1ccc(Cl)cc1)N/N=C/c1ccc(Cl)cc1 | -7.2 | x | x | x | x | x
CCn1c(CCNC(=O)c2ccc(C)cc2)nnc1SCc1ccc(Cl)c(Cl)c1 | 0.0 | 46.2 | -15.6% | i | i | -1.0%
Cc1ccc(N2CCN(C(=O)CCc3c(C)nc4ncnn4c3C)CC2)c(C)c1 | -2.9 | x | 18.4µM* | i | u | 1.4%
O=C(Nc1ccccc1)N1CCCC(c2nc(-c3cccs3)no2)C1 (centres undefined) | 0.9 | 7.0 | x | i | 11.6µM* | 1.1%
Cc1ccc(NC(=O)CSc2nnc(-c3cccnc3)s2)cc1 | -1.0 | 7.5 | 12.3% | i | i | -12.8%
Nc1ccn([C@@H]2O[C@H](CO)[C@@H](O)C2(F)F)c(=O)n1 | -1.4 | x | x | x | x | x
COc1ccc(-n2c(Cc3cccs3)nnc2SCC(=O)Nc2cccc3ccccc23)cc1 | -4.1 | x | x | x | x | x
CCCN(CCC)C(=O)CSc1nc2ccccc2c(=O)n1CC1COc2ccccc2O1 (centres undefined) | -1.6 | 21.7 | 5.9% | u | 20.6µM* | -1.9%
COc1ccc(-c2ccc(SCC(=O)c3cccs3)nn2)cc1OC | 0.6 | -7.1 | u | i | 2.31µM* | -11.6%
CC(=O)N1CCN(C(=O)CN2C(=O)NC(C)(c3ccc4ccccc4c3)C2=O)CC1 (centres undefined) | 3.7 | -8.1 | -10.4% | i | i | 6.3%
Oc1ccc(NCc2ccccc2OCc2ccc(Cl)cc2)cc1 | -53.4* | x | 7.3% | x | x | 10.7%
CCc1c(C)nc2nncn2c1NCc1ccc(Cl)cc1 | -1.1 | x | 8.2µM* | x | x | -16.5%
SMILES | PI4K2A block | Giardia killer | Nrf2 block | KB-3-1 cytotox | KB-V1 cytotox | A549 viability
O=C(NCCc1ccc(Cl)cc1)c1ccc2c(c1)ncn2C1CCCCC1 | -1.9 | x | x | x | x | x
Cc1ccc(C(=O)C2CCN(CC(=O)NC3CCCCC3)CC2)cc1 | 4.8 | -12.8 | -32.2% | i | 13µM* | -22.4%
Clc1ccc(-c2nnc(CSc3nnc(-c4cccs4)n3Cc3ccccc3)o2)cc1 | -1.8 | -19.0 | 20.6µM* | u | u | -11.0%
Cc1cccn2cc(CNS(=O)(=O)c3ccc4ccccc4c3)nc12 | -1.0 | 6.2 | 13µM* | i | i | -7.1%
CCOc1ccc2ccccc2c1C(=O)N1CCN(c2ccccc2)CC1 | 2.1 | -0.9 | -51.8% | 23.1µM* | 4.11µM* | -12.9%
Cn1cc([N+](=O)[O-])c(C(=O)Nc2nc(-c3ccc(Cl)cc3)cs2)n1 | -1.3 | -21.5 | x | 6.51µM* | 13µM* | u
CC(=O)Nc1ccc(N2CCN(C(=O)c3cccs3)CC2)cc1 | -0.1 | -2.1 | 8.7% | i | i | -1.3%
S=C(Nc1ccc(Cl)c(Cl)c1)Nc1nnc(-c2ccncc2)s1 | -12.7 | x | x | x | x | x
O=C(Nc1nc2ccc(F)cc2s1)C1CCN(S(=O)(=O)c2cc([N+](=O)[O-])ccc2Cl)CC1 | -19.0 | -11.6 | -21.8% | 14.6µM* | 14.6µM* | -12.4%
CNC(=O)c1c(I)c(NC(C)=O)c(I)c(C(=O)O)c1I | 4.2 | x | x | x | x | x
COc1cc(NC(=O)c2cc3ccccc3cc2O)c(OC)cc1Cl | -0.2 | u | u | u | u | u
CC(I)CCC(C)[n+]1cccc(I)c1 (centres undefined) | x | x | x | i | u | x
CCCC(=O)OCOC(=O)C1=C(C)NC(C)=C(C(=O)OC)C1c1cccc(Cl)c1Cl (centres undefined) | -0.6 | x | x | x | x | x
CCOC(=O)/C(=C/C=C1\Sc2cc(C)c(C)cc2N1CC)C(C)=O | 0.6 | -6.0 | u | u | u | u
CCN1C(=O)[C@H]2[C@@H](c3ccc(-c4ccc(Cl)c(Cl)c4)c(OC)c3)N3CCCC[C@@]3(C(=O)OC)[C@H]2C1=O | 1.2 | 19.3 | u | 20.6µM* | u | -16.2%
Cc1ccc(NC(=O)Cc2ccc(F)cc2)c(S(=O)(=O)N2CCOCC2)c1 | 3.8 | x | x | x | x | x
Nc1nc(NCc2ccc(F)cc2)c2[nH]cnc2n1 | x | -20.6 | 20.5% | i | i | 10.0%
